Test results: the supplement of paper PMC10849652
About 8,800 targets were measured; listed, in parts, are those with a hit and a random draw of the rest. About 0.5% of all pairs of compound and target were hits.

Key:
Experiment in all cases: log2 fold change, soluble protein after heating vs DMSO (PISA); higher = thermal stabilisation; K562 lysate, 10 uM; active = over 0.2 and 3.5 SD of the protein, either way, in both replicates (recomputed)
vemurafenib = compound: CCCS(=O)(=O)Nc1ccc(F)c(C(=O)c2c[nH]c3ncc(-c4ccc(Cl)cc4)cc23)c1F [vemurafenib]
Summary of the method: (§1)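 Values give the log-two fold change in thermal stability against solvent controls, from duplicates. Crude K562 extract at 1 mg/mL protein, made by dounce homogenisation in PBS pH 7.4 with 1 mM MgCl2, was treated with 10 μM compound for 30 min. After 3 min heating across 48°C-58°C, aliquots were pooled, adjusted to 0.5% NP-40 at 4°C and centrifuged at 21,000xg for 90 min. The supernatant was measured by TMTpro 16plex LC-MS/MS with channel sums equalised.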

[1] = compound: CCCS(=O)(=O)Nc1ccc(F)c(C(=O)c2c[nH]c3ncc(Cl)cc23)c1F
Summary of the method: as §1

barasertib = compound: CCN(CCCOc1ccc2c(Nc3cc(CC(=O)Nc4cccc(F)c4)[nH]n3)ncnc2c1)CCOP(=O)(O)O [barasertib]
Summary of the method: as §1

[2] = compound: CC[C@@H]1C(=O)N(C)c2cnc(Nc3ccc(C(=O)NC4CCN(C)CC4)cc3OC)nc2N1C1CCCC1
Summary of the method: as §1

volasertib = compound: CC[C@@H]1C(=O)N(C)c2cnc(Nc3ccc(C(=O)N[C@H]4CC[C@H](N5CCN(CC6CC6)CC5)CC4)cc3OC)nc2N1C(C)C [volasertib]
Summary of the method: as §1

[3] = compound: CCn1c(C(=O)N(C2CC2)C2CC2)cc2c3c(ncn3C)c(Nc3cc(C)n(C)n3)nc21
Summary of the method: as §1

[4] = compound: CCn1cc(-c2ccnc3[nH]c(-c4cccc(CN(C)C)c4)cc23)c(-c2ccc(NC(=O)N(C)C)cc2)n1
Summary of the method: as §1

[5] = compound: CN1CCC(CNc2ccc3ncc(-c4cccc(OC(F)(F)F)c4)n3n2)CC1
Summary of the method: as §1

saracatinib = compound: CN1CCN(CCOc2cc(OC3CCOCC3)c3c(Nc4c(Cl)ccc5c4OCO5)ncnc3c2)CC1 [saracatinib]
Summary of the method: as §1

sotrastaurin = compound: CN1CCN(c2nc(C3=C(c4c[nH]c5ccccc45)C(=O)NC3=O)c3ccccc3n2)CC1 [sotrastaurin]
Summary of the method: as §1

alvocidib = compound: CN1CC[C@H](c2c(O)cc(O)c3c(=O)cc(-c4ccccc4Cl)oc23)[C@H](O)C1 [alvocidib]
Summary of the method: as §1

Tubastatin A = compound: CN1CCc2c(c3ccccc3n2Cc2ccc(C(=O)NO)cc2)C1 [Tubastatin A]
Summary of the method: as §1

[6] = compound: CNC(=O)C1=CC=CC=C1NC2=NC(=NC=C2Cl)NC3=C(C=C(C=C3)N4CCOCC4)OC
Summary of the method: as §1

defactinib = compound: CNC(=O)c1ccc(Nc2ncc(C(F)(F)F)c(NCc3nccnc3N(C)S(C)(=O)=O)n2)cc1 [defactinib]
Summary of the method: as §1

[7] = compound: CNc1nc(-c2ccc3c(N)n[nH]c3c2)cc(N2C[C@@H](C(=O)NC3CCCCC3)CC[C@H]2C)n1
Summary of the method: as §1

encorafenib = compound: COC(=O)N[C@@H](C)CNc1nccc(-c2cn(C(C)C)nc2-c2cc(Cl)cc(NS(C)(=O)=O)c2F)n1 [encorafenib]
Summary of the method: as §1

[8] = compound: COC(=O)[C@H](CCSC)NC(=O)C1=C(C=C(C=C1)NC[C@H](CS)N)C2=CC=CC=C2
Summary of the method: as §1

alisertib = compound: COc1cc(Nc2ncc3c(n2)-c2ccc(Cl)cc2C(c2c(F)cccc2OC)=NC3)ccc1C(=O)O [alisertib]
Summary of the method: as §1

[9] = compound: COc1cc2nc(-c3cc(F)ccc3O)nc(N[C@@H]3CNC[C@H]3C(C)(C)O)c2cc1OC
Summary of the method: as §1

gefitinib = compound: COc1cc2ncnc(Nc3ccc(F)c(Cl)c3)c2cc1OCCCN1CCOCC1 [gefitinib]
Summary of the method: as §1

Measured: log2 fold change

NCK1 (UniProt P16333)
inactive: vemurafenib 0.049 | [1] 0.003 | barasertib -0.008 | [2] 0.068 | volasertib -0.011 | [3] -0.025 | [4] 0.067 | [5] -0.05 | saracatinib 0.015 | sotrastaurin 0.014 | alvocidib 0 | Tubastatin A -0.097 | [6] 0.023 | defactinib -0.02 | [7] -0.008 | encorafenib 0.008 | [8] -0.068 | alisertib -0.003 | [9] -0.007 | gefitinib 0.026

MTHFD1L (UniProt B7ZM99)
inactive: vemurafenib 0.01 | [1] 0 | barasertib -0.033 | [2] -0.111 | volasertib -0.002 | [3] 0.019 | [4] -0.013 | [5] -0.056 | saracatinib 0.004 | sotrastaurin 0.036 | alvocidib 0.029 | Tubastatin A -0.084 | [6] 0.02 | defactinib 0.034 | [7] -0.01 | encorafenib -0.041 | [8] 0.072 | alisertib 0.032 | [9] 0.009 | gefitinib -0.007

OSBPL3 isoform 2 (UniProt Q9H4L5)
inactive: vemurafenib 0.018 | [1] 0.01 | barasertib 0.005 | [2] -0.053 | volasertib -0.139 | [3] 0.025 | [4] -0.013 | [5] -0.068 | saracatinib 0.04 | sotrastaurin 0.018 | alvocidib -0.013 | Tubastatin A -0.161 | [6] 0.056 | defactinib -0.11 | [7] -0.033 | encorafenib 0.03 | [8] 0.052 | alisertib -0.043 | [9] -0.002 | gefitinib 0.206

NFATC2 (UniProt Q13469)
inactive: vemurafenib -0.029 | [1] 0.032 | barasertib 0.011 | [2] 0.03 | volasertib -0.069 | [3] -0.006 | [4] 0.011 | [5] -0.002 | saracatinib 0.014 | sotrastaurin -0.016 | alvocidib -0.12 | Tubastatin A -0.118 | [6] 0.021 | defactinib -0.028 | [7] 0.06 | encorafenib 0.004 | [8] 0.1 | alisertib -0.047 | [9] -0.007 | gefitinib -0.025

NEDD8 (UniProt Q15843)
Chain of UniProt Q15843 (Q15843 whole entry, looked up): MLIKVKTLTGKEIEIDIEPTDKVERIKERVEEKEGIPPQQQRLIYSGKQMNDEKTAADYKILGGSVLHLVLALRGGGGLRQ
inactive: vemurafenib 0.063 | [1] 0.019 | barasertib 0.113 | [2] -0.003 | volasertib 0.045 | [3] 0.041 | [4] 0.025 | [5] -0.107 | saracatinib 0.02 | sotrastaurin 0 | alvocidib 0.169 | Tubastatin A 0.132 | [6] 0.083 | defactinib 0.019 | [7] 0.037 | encorafenib 0.015 | [8] -0.062 | alisertib 0.021 | [9] -0.03 | gefitinib -0.148

NPM3 (UniProt O75607)
Chain of UniProt O75607 (O75607 whole entry, looked up): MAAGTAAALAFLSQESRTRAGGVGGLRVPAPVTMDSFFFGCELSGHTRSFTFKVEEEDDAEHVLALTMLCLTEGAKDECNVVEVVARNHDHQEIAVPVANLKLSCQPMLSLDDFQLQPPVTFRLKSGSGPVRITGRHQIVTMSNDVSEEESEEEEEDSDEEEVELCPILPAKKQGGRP
inactive: vemurafenib 0.052 | [1] 0.03 | barasertib -0.065 | [2] 0.058 | volasertib -0.015 | [3] -0.007 | [5] 0.158 | saracatinib -0.023 | sotrastaurin 0.025 | alvocidib -0.04 | Tubastatin A 0.015 | [6] -0.017 | defactinib 0.062 | [7] 0.011 | encorafenib 0.012 | [8] 0.028 | alisertib -0.002 | [9] 0.023 | gefitinib -0.015
active: [4] -0.376

NUP160 (UniProt Q12769)
Chain of UniProt Q12769 (Q12769 whole entry, looked up): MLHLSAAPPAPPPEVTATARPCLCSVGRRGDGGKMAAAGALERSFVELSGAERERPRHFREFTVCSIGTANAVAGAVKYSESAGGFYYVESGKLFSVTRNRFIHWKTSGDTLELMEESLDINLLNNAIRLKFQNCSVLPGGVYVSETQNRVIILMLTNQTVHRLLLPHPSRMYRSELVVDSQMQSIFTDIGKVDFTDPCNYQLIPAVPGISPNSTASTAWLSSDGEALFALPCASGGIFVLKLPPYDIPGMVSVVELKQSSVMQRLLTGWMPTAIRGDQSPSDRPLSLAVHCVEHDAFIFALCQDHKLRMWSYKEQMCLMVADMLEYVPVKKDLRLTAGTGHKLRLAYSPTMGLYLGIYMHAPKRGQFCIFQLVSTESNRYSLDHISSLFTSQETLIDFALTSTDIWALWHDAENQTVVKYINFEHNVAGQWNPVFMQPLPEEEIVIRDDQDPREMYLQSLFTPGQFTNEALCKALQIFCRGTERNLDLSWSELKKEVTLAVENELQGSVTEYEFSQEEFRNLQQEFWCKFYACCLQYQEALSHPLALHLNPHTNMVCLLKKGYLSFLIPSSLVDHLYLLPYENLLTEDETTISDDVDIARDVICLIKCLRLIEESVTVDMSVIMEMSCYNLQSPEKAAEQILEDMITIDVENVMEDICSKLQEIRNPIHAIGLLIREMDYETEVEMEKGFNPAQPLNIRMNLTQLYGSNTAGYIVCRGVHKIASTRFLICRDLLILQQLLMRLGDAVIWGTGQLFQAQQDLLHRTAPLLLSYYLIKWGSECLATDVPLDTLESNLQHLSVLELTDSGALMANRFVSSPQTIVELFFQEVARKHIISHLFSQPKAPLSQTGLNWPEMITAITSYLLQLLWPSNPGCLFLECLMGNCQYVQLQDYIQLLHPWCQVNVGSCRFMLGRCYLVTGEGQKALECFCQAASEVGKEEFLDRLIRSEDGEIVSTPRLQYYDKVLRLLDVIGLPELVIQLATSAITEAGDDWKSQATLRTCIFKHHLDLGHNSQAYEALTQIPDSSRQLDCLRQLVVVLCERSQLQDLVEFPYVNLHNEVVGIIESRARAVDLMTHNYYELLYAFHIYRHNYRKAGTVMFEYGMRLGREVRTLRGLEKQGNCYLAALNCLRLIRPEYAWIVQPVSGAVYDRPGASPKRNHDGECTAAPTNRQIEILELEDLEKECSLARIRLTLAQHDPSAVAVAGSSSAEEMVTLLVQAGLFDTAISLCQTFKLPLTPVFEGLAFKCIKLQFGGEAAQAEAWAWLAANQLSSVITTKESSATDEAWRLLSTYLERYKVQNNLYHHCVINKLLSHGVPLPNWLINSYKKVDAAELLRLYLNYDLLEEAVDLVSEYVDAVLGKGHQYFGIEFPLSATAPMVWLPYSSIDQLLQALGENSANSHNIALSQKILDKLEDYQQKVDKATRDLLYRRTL
inactive: vemurafenib -0.039 | [1] 0.02 | barasertib 0.052 | [2] -0.106 | volasertib -0.105 | [3] 0.043 | [4] 0.057 | [5] -0.058 | saracatinib 0.043 | sotrastaurin -0.01 | alvocidib 0.029 | Tubastatin A -0.143 | [6] 0.045 | defactinib 0.004 | [7] -0.03 | encorafenib 0.059 | [8] -0.195 | alisertib 0.015 | [9] 0.004 | gefitinib 0.031

ORC2 (UniProt Q13416)
inactive: vemurafenib 0.048 | [1] 0.007 | barasertib 0.003 | [2] -0.077 | volasertib -0.048 | [3] 0.002 | [4] -0.002 | [5] -0.085 | saracatinib 0.007 | sotrastaurin 0.049 | alvocidib 0.034 | Tubastatin A -0.161 | [6] 0.038 | defactinib 0.034 | [7] -0.008 | encorafenib 0.018 | [8] 0.094 | alisertib 0.012 | [9] -0.002 | gefitinib -0.011

PARD3 (UniProt Q8TEW0)
Chain of UniProt Q8TEW0 (Q8TEW0 whole entry, looked up): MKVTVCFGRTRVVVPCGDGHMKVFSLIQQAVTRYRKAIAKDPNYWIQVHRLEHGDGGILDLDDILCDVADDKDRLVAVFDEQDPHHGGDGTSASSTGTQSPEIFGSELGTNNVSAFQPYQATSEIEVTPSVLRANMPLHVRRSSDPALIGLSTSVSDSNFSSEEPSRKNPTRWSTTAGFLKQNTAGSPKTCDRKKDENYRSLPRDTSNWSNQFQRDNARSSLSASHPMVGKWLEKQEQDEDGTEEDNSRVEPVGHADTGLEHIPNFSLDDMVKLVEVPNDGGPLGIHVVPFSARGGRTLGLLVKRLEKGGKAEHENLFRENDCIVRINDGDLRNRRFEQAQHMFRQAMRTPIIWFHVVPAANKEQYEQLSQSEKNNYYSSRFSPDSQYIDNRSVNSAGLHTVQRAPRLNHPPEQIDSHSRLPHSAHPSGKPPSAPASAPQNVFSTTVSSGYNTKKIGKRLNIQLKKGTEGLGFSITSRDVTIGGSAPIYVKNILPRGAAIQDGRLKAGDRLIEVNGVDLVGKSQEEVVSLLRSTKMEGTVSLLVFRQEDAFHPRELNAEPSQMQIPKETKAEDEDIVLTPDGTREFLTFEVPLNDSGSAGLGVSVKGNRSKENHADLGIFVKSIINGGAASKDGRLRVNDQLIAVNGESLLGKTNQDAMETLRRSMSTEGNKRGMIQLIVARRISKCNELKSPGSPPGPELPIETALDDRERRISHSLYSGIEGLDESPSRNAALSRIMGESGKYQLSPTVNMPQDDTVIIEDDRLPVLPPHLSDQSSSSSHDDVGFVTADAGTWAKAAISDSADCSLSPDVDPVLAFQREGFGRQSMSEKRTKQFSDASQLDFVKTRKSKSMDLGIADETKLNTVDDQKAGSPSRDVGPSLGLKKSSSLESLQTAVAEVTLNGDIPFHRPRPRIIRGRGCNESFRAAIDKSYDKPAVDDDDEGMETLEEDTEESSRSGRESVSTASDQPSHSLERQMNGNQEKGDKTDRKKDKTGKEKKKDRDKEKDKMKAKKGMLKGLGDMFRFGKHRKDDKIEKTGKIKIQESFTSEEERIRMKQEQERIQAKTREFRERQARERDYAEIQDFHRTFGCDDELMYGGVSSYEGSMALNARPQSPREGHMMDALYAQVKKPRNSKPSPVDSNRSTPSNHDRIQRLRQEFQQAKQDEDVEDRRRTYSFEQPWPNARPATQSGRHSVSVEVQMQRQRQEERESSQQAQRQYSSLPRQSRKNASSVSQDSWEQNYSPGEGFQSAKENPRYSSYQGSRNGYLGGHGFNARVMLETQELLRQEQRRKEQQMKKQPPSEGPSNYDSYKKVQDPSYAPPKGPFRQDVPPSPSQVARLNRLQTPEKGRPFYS
active: [9] 0.438
inactive: vemurafenib 0.145 | [1] -0.017 | barasertib -0.123 | [2] -0.009 | volasertib -0.016 | [3] -0.032 | [4] -0.147 | [5] -0.08 | saracatinib 0.016 | sotrastaurin 0.004 | alvocidib -0.035 | Tubastatin A -0.087 | [6] -0.021 | defactinib 0.144 | [7] -0.031 | encorafenib 0.007 | [8] 0.061 | alisertib -0.013 | gefitinib 0.04

NNT (UniProt Q13423)
Chain of UniProt Q13423 (Q13423 whole entry, looked up): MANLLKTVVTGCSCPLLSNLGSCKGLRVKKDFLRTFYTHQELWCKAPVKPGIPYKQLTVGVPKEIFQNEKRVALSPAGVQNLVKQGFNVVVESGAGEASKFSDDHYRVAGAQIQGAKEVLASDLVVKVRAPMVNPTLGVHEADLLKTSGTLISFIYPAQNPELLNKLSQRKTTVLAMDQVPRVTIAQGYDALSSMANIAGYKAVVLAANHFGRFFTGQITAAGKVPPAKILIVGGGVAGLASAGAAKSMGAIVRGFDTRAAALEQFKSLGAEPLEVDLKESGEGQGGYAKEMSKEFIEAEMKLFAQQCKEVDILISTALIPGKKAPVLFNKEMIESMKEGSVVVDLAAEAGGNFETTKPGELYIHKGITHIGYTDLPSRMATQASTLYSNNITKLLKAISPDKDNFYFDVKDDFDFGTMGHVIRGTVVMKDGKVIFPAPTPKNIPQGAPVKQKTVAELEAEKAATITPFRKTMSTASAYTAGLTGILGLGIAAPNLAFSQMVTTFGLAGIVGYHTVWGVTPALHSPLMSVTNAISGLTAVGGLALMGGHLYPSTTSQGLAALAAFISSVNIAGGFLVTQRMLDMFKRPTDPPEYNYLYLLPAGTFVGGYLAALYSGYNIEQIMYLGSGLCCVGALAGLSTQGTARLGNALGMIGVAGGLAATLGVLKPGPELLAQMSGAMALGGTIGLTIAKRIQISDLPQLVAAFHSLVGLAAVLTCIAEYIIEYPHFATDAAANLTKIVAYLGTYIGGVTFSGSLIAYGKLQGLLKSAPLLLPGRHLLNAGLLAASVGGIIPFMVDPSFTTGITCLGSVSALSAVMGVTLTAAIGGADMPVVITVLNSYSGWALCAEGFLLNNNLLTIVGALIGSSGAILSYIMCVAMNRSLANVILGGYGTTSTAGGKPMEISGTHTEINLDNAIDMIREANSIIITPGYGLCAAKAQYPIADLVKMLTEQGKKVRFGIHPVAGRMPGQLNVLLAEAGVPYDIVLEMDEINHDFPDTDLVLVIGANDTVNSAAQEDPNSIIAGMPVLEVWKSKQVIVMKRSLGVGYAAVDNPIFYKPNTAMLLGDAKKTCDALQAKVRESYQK
inactive: vemurafenib 0.012 | [1] -0.015 | barasertib 0.013 | [2] 0.022 | volasertib 0.031 | [3] -0.004 | [4] 0.041 | [5] -0.004 | saracatinib -0.025 | sotrastaurin -0.024 | alvocidib 0.006 | Tubastatin A 0.035 | [6] 0.021 | defactinib -0.005 | [7] -0.04 | encorafenib -0.018 | [8] -0.017 | alisertib -0.001 | [9] 0.021 | gefitinib 0.012

MYD88 isoform 6 (UniProt Q99836)
Chain of UniProt Q99836 (Q99836 whole entry, looked up): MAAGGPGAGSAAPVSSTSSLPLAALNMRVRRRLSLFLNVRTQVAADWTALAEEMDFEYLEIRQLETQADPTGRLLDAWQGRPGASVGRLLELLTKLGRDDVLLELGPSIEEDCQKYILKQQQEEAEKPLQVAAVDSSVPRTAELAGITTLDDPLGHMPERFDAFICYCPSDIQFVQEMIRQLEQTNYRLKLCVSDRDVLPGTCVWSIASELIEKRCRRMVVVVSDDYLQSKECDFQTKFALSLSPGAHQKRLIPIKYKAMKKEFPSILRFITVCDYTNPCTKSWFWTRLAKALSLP
inactive: vemurafenib -0.031 | [1] 0.01 | barasertib -0.002 | [2] -0.042 | volasertib -0.075 | [3] 0.022 | [4] -0.009 | [5] -0.013 | saracatinib 0.009 | sotrastaurin 0.05 | alvocidib 0 | Tubastatin A -0.216 | [6] -0.006 | defactinib 0.013 | [7] 0.001 | encorafenib 0.003 | [8] -0.003 | alisertib 0.021 | [9] -0.005 | gefitinib -0.039

MTFP1 (UniProt Q9UDX5)
Chain of UniProt Q9UDX5 (Q9UDX5 whole entry, looked up): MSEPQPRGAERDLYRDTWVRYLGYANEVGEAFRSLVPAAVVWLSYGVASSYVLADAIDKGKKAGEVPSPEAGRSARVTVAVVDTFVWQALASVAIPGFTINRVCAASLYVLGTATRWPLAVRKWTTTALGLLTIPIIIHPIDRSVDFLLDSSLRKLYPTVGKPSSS
inactive: vemurafenib -0.025 | [1] 0.031 | barasertib 0.012 | [2] 0.036 | volasertib 0.041 | [3] 0.061 | [5] 0.041 | saracatinib -0.042 | sotrastaurin 0.004 | alvocidib -0.087 | Tubastatin A -0.006 | [6] 0.053 | defactinib 0.145 | [7] 0.007 | encorafenib -0.037 | [8] 0.102 | alisertib -0.032 | [9] 0.003 | gefitinib -0.011
active: [4] -0.421
